From PubChem
Sampled rows, rich in hits. Any-hit rate of the full collection: about 4.1%.
TWEAK Fn14 block: inhibitors of TWEAK-Fn14 signaling, primary screen, luciferase reporter cells, uHTS; TWEAK-stimulated Fn14 reporter cells, luciferase luminescence, 8 h; inhibition, % at 10 µM; actives 2% (n = 360,000); in the data active = inhibition above about 50%
Shn3 3UTR inh: reduction of Shn3 3'UTR firefly luciferase signal, primary screen, Schnurri-3 inhibitor project, cell-based, Clone20 osteoblasts, set 2; Clone20 osteoblast Shn3 3'UTR firefly luciferase, 24 h; AID 588674, 2011; actives 0.52% (n = 360,000); inhibition, % at 12.5 µM;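 active = mean inhibition of at least 75% with every replicate also reaching 75%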
TROY NFkB inh: inhibitors of TROY-driven NF-kB signaling, primary screen, Q293 LMP1-TROYcd cells, NF-kB luciferase, uHTS. Q293 LMP1-TROYcd NF-kB luciferase reporter, 4 h. inhibition, % at 10 µM. actives 0.98% (n = 360,000). AID 1347056, 2019;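 active = compounds whose plate-normalised and pattern-corrected inhibition of the luciferase reporter signal at the single screening dose is 50% or more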
TRPM1 prom inh: inhibitors of MITF-dependent TRPM1 promoter reporter, primary screen, cell-based, SK-MEL-5, single point, luciferase | SK-MEL-5 TRPM1 promoter luciferase, 24 h | inhibition, % at 12.5 µM | actives 0.83% (n = 330,000) | AID 488899, 2010;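 active = mean inhibition across replicates of 60% or more, whatever share of single replicates reaches that level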
Peg3 prom inh: Peg3 promoter-driven luciferase inhibitors, primary screen, cell-based, HeLa, luciferase luminescence. inhibition, % at 20 µM. HeLa PEG-Prom luciferase reporter, overnight. AID 588405, 2011. actives 1.7% (n = 360,000);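 active = inhibition of at least 50% at 20 µM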
LMP1 NFkB inh: EBV LMP1-driven NF-kappaB luciferase reporter inhibitors, primary screen, cell-based, luminescence, single point; actives 0.69% (n = 350,000); inhibition, % at 12.5 µM; LMP1-induced NF-kappaB luciferase reporter cells; in the data active = inhibition above about 41%
Of the large screens only hits and unclear results are named; the others gave an inactive call.

COc1ccc2sc3c(=O)[nH]c4ccccc4c3c2c1	LMP1 NFkB inh 88.2
O=C(NCc1ccccc1F)C1CCN(C(=O)Nc2ccc(F)cc2)CC1	TWEAK Fn14 block 99
Nc1ncc([N+](=O)[O-])c(N2CCCCCC2)n1	TWEAK Fn14 block 75
COc1ccc(S(=O)(=O)Nc2ccccc2-c2nnn(CC(=O)Nc3ccccc3OC)n2)cc1	none
Cc1sc2ncnc(N3CCN(S(=O)(=O)c4ccccc4)CC3)c2c1C	TWEAK Fn14 block 74.0, Shn3 3UTR inh 94.0
Cc1cccc(Cc2cnc(N3C(=N)SC(c4ccccc4)C3=O)s2)c1 (centres undefined)	none
O=C(c1ccc(Cl)cc1)C(CN1CCCC1)c1ccccc1 (centres undefined)	TWEAK Fn14 block 58, TRPM1 prom inh 77, Peg3 prom inh 76, LMP1 NFkB inh 46
C[C@H](CO)N1C[C@H](C)[C@@H](CN(C)C(=O)Nc2ccc(F)cc2)Oc2ccc(NS(C)(=O)=O)cc2C1=O	none
Cc1ccc(Sc2cc(NCCCO)c([N+](=O)[O-])c3nonc23)cc1	TWEAK Fn14 block 55
O=C(Cc1ccsc1)NCC(=O)Nc1ccccc1Br	none
O=[N+]([O-])c1ccc(N2CCCC2)nc1N1CCCC1	none (no result: Shn3 3UTR inh)
COc1ccc(-n2nc(C(=O)NCC(=O)NCc3ccc(F)cc3)c3ccccc3c2=O)cc1OC	none
O=C(COC(=O)CC(c1ccccc1)c1ccccc1)NCc1ccc(Cl)cc1	TWEAK Fn14 block 62.1
COc1ccc([N+](=O)[O-])c(S(=O)(=O)c2ccccc2)n1	TWEAK Fn14 block 97.3, TROY NFkB inh 71.7, Peg3 prom inh 110.8 (no result: TRPM1 prom inh, LMP1 NFkB inh)
CC(=O)Nc1ccc(SCC(=O)c2cc(C)n(Cc3cccs3)c2C)cc1	TWEAK Fn14 block 93
CNc1snc(C)c1C(=O)OC(C)C(=O)NCc1ccccc1 (centres undefined)	none
CS(=O)(=O)N(CC(=O)Nc1ccc(F)cc1F)C1CCCCC1	LMP1 NFkB inh 82
COc1ccc(-n2ncc(C(C)NS(=O)(=O)c3cccs3)c2C)cc1 (centres undefined)	none
Nc1nnc(CC(=O)N/N=C/c2ccccc2OCc2ccc(F)cc2)s1	none (no result: TRPM1 prom inh, LMP1 NFkB inh)
CN(CCN(C)C(C)(C)C)C(=O)C(c1ccccc1)c1ccccc1	none
CC1CC(CN)CC(CO)C1 (centres undefined)	TWEAK Fn14 block 53
COc1ccccc1CC(=O)N1CCC(n2nccc2NC(=O)C2CCOC2)CC1 (centres undefined)	none
Cc1ccccc1C(=O)NCC(=O)OC(C)C(=O)Nc1cccc(S(=O)(=O)N2CCOCC2)c1 (centres undefined)	none
CC1=C(C(=O)N(C)C)CC(CC(=O)NCc2cccc3ccccc23)C(=O)N1CCC1=CCCCC1 (centres undefined)	none (no result: TRPM1 prom inh)
O=c1c(C=NCCCO)c(-c2ccccc2)[nH]n1-c1nc2ccccc2s1	TWEAK Fn14 block 77.2
O=C(COc1ccccc1Br)Nc1ccc2c(c1)OCCCO2	none
CC(CCc1ccccc1)NC(=O)Cn1cccc1C(=O)c1ccccc1 (centres undefined)	none
O=C(COC(=O)C1CC2CCCC(C1)C2=O)Nc1ccc(Cl)cn1 (centres undefined)	none
CC1(C)CC(=O)c2sc(NC(=O)c3cccs3)nc2C1	TWEAK Fn14 block 54
Cn1c(=O)c(C(=O)NNC(=O)c2ccc(Br)cc2)c(O)c2ccccc21	Peg3 prom inh 53.5
CC1(C)c2[nH]c3ccccc3c2C[C@H]2C(=O)N(Cc3cccc(F)c3)C(=O)N21	TWEAK Fn14 block 51
O=C(N/N=C/c1ccc2c(c1)OCO2)c1ccc(NC(=O)c2ccc(F)cc2)cc1	none
CSc1ncccc1C(=O)Nc1ccc2c(c1)OCCO2	TWEAK Fn14 block 50
CN(C)S(=O)(=O)c1cccc(NC(=O)CSc2ncnc3ccccc23)c1	TWEAK Fn14 block 64
COc1ccc(/C=N/NC(=O)C2C(C=C(Cl)Cl)C2(C)C)c(OC)c1 (centres undefined)	none
COc1ccccc1CNc1nc(NCc2cccc(OC)c2OC)c2sccc2n1	TWEAK Fn14 block 76, TROY NFkB inh 75, Peg3 prom inh 54 (no result: TRPM1 prom inh, LMP1 NFkB inh)
CC1CN(c2ccccn2)C(C)CN1C(=S)Nc1ccccc1 (centres undefined)	none
Nc1cccc2cc(S(=O)(=O)O)ccc12	none
CC(=O)c1ccc(N2CCN(S(=O)(=O)c3c(C)[nH]c(C)c3C(=O)N3CCCCC3)CC2)cc1	none
COc1ccccc1C(CCNCc1ccccc1)c1ccc(OC(C)C)cc1 (centres undefined)	Peg3 prom inh 100
CSCC[C@H](NC(=O)[C@H]1N2C(=O)c3ccccc3C2SC1(C)C)C(=O)NCc1ccncc1 (some centres undefined)	none
CC1CCc2c(sc(NC(=O)Cn3nc(C(=O)O)c4ccccc4c3=O)c2C#N)C1 (centres undefined)	none
O=C(CONS(=O)(=O)c1ccc(Cl)cc1)NCCNc1ncc(C(F)(F)F)cc1Cl	none
CN(C)CCNC(=O)c1cccc(-c2cnc3c(NC=O)cc(-c4ccccc4F)cn23)c1	Peg3 prom inh 96 (no result: TRPM1 prom inh, LMP1 NFkB inh)
Nc1nc(CSC(=S)N2CCN(c3ccccc3)CC2)nc(Nc2ccc(F)cc2)n1	TWEAK Fn14 block 50.0
N=C1SCC(=O)N1c1ncc(Cc2ccccc2Cl)s1	TWEAK Fn14 block 100
CCCC(C(=O)NC(C)(C)C)N(C(=O)c1snc(C(N)=O)c1N)c1ccc2c(c1)OCCO2 (centres undefined)	TWEAK Fn14 block 86.5, TROY NFkB inh 81.8
CSc1cccc(N2CC(C(=O)Nc3cccc(S(=O)(=O)N4CCCC4)c3)CC2=O)c1 (centres undefined)	none
Cc1cc(=O)oc2c(C)c(OCC(=O)N(C)C)ccc12	LMP1 NFkB inh 41.6
NC(=O)c1ncn([C@@H]2O[C@H](CNS(=O)(=O)c3cc4ccccc4s3)[C@@H](O)[C@H]2O)n1	none
CCCN1C(=O)/C(=C/c2ccc3c(c2)OCO3)NC1=S	none
CCOC(=O)c1cnc2ccc(OCC)cc2c1NCc1ccccc1OC	TWEAK Fn14 block 71.9, TROY NFkB inh 54.0
CC(=O)Nc1ccc(NC(=O)CSc2nc(C)nc3sc(C)c(C)c23)cc1	none
Cc1nnc2n(Cc3ccccc3)c(=O)c3c4c(sc3n12)COC(C)(C)C4	none
